NALP1 yeast inh: blocks the NALP1 inflammasome reconstituted in yeast; S. cerevisiae NALP1/ASC/caspase-1 growth, X-gal OD620, 72 h; inhibition, % at 10 µM; AID 2071; 280,000 compounds, 0.61% hits; in the data active means inhibition mostly above about 24%, no sharp cut-off; inactive means mostly below about 32%
NLRP3 yeast inh: blocks the NALP3 inflammasome reconstituted in yeast; 330,000 compounds, 0.39% hits; Yeast reconstituted NLRP3/ASC/caspase-1, beta-gal luminescence, 24 h; inhibition, % at 10 µM;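 active means inhibition of 50% or more; inactive means inhibition below 50%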
tim23-1 inh: tim23-1 yeast growth inhibition; S. cerevisiae tim23-1 growth, BacTiter-Glo luminescence, 24 h; AID 463212; inhibition, % at 20 µM; 330,000 compounds, 1.3% hits;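 active means growth inhibition of the mutant yeast at or above 50%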;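 further: temperature-sensitive mutant grown at 25 °C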
TIM10 inh: growth inhibitors of TIM10 yeast strain; AID 463195; 330,000 compounds, 1.4% hits; S. cerevisiae TIM10 strain growth, BacTiter-Glo luminescence, 24 h; inhibition, % at 10 µM;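 active means inhibition of 40% or more at the single tested concentration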;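 further: wild-type TIM10 isogenic control strain grown at permissive 25 °C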
tim10-1 inh: inhibits growth of tim10-1 mutant yeast; S. cerevisiae tim10-1 ts strain growth, BacTiter-Glo, 24 h; inhibition, % at 20 µM; 330,000 compounds, 2.2% hits;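 active means inhibition of at least 40%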;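 further: mutant grown at 25 °C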
tim10-1 conf: confirmation of tim10-1 mutant yeast growth inhibitors. shares compounds with tim10-1 inh. S. cerevisiae tim10-1 ts strain growth, BacTiter-Glo, 24 h. inhibition, % at 20 µM. 7,400 compounds, 56% hits. AID 463213;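 active means inhibition of yeast growth at or above a set limit in either of two repeat tests at 20 µM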;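 further: tim10-1 mutant grown at permissive 25 °C to find synthetic lethal compounds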
TIM10 conf: confirmation of TIM10 yeast growth inhibitors. inhibition, % at 10 µM. 4,600 compounds, 63% hits. S. cerevisiae tim10 strain growth, BacTiter-Glo luminescence, 24 h. shares compounds with TIM10 inh;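 active means inhibition of yeast growth at or above a set limit in either of two replicates at 10 µM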; further: this counterscreen used the strain with wild-type TIM10
tim23-1 conf: confirmation of tim23-1 mutant yeast growth inhibitors | inhibition, % at 20 µM | 4,400 compounds, 83% hits | S. cerevisiae tim23-1 growth, BacTiter-Glo luminescence, 24 h | shares compounds with tim23-1 inh;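 active means inhibition above about 39% in either of two replicate wells at 20 µM, limit read from the data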;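 further: temperature-sensitive tim23-1 mutant grown at 25 °C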
A number is an active result. Compounds with a hit are over-represented: about 4% of the library has one in this group of screens.

COC(=O)c1ccc(NC(c2ccc(Cl)cc2)P(=O)(OC)OC)cc1 (stereo not drawn) was read as NALP1 yeast inh inactive, NLRP3 yeast inh inactive, tim23-1 inh inactive, TIM10 inh inactive and tim10-1 inh inactive.
Screening CCOc1ccccc1C(=O)N/N=C/c1coc2ccc(Cl)cc2c1=O returned NALP1 yeast inh inactive, NLRP3 yeast inh inactive, tim23-1 inh 68, TIM10 inh 71, tim10-1 inh 67, tim10-1 conf 54, TIM10 conf inactive and tim23-1 conf 69.
`CCCCCN(C(=O)CCC(=O)OCCOc1cccc(C)c1)c1c(N)n(CCCC)c(=O)[nH]c1=O` gave NLRP3 yeast inh inactive, tim23-1 inh inactive, TIM10 inh inactive and tim10-1 inh inactive.
COc1cccc(C(=O)Nc2ccc(Cl)c(C(F)(F)F)c2)c1 was read as NALP1 yeast inh inactive, NLRP3 yeast inh inactive, tim23-1 inh 68, TIM10 inh 61, tim10-1 inh 64, tim10-1 conf 57, TIM10 conf 50 and tim23-1 conf 75.
For CCCc1c(O)nc(SC2CC(=O)N(c3ccc(C)c(Cl)c3)C2=O)[nH]c1=O (stereo not drawn) the results were NLRP3 yeast inh inactive, tim23-1 inh inactive, TIM10 inh inactive and tim10-1 inh inactive.
`COC(=O)COc1ccc(-c2ccccc2)cc1C=O` gave NALP1 yeast inh inactive, NLRP3 yeast inh inactive, tim23-1 inh 65.2, TIM10 inh 72.9, tim10-1 inh 65.9, tim10-1 conf 59.7, TIM10 conf 72.9 and tim23-1 conf 83.1.
Screening CC(C)CC(=O)Nc1nnc(S(=O)(=O)N2CCc3ccccc32)s1 returned NALP1 yeast inh inactive, NLRP3 yeast inh inactive, tim23-1 inh inactive, TIM10 inh inactive and tim10-1 inh inactive.
Screening COc1ccc(NC(=O)CCNS(=O)(=O)c2cccc3nsnc23)c(OC)c1 returned NALP1 yeast inh inactive, NLRP3 yeast inh inactive, tim23-1 inh inactive, TIM10 inh inactive and tim10-1 inh inactive.
`C=CCNC(=O)/C(C#N)=C/c1cc(Br)ccc1OC` gave NALP1 yeast inh inactive, NLRP3 yeast inh inactive, tim23-1 inh 88, TIM10 inh 83, tim10-1 inh 78, tim10-1 conf 84, TIM10 conf 91 and tim23-1 conf 71.
Screening CC12CCC(=O)N1C(C(=O)Nc1ccc(SC(F)F)cc1)CS2 (stereo not drawn) returned NLRP3 yeast inh inactive, tim23-1 inh inactive, TIM10 inh inactive and tim10-1 inh inactive.
Screening O=C(NC12CC3CC(CC(C3)C1)C2)c1c(Cl)cccc1Cl returned NALP1 yeast inh inactive, NLRP3 yeast inh inactive, tim23-1 inh inactive, TIM10 inh inactive and tim10-1 inh inactive.
`Cc1ccc(C(=O)c2coc3c2C(=O)C(=O)c2ccccc2-3)cc1` gave NALP1 yeast inh inactive, NLRP3 yeast inh inactive, tim23-1 inh 85, TIM10 inh 97, tim10-1 inh 93, tim10-1 conf 94, TIM10 conf 96 and tim23-1 conf 95.
For CCOC(=O)C(=CNNc1cccc(Cl)c1)C(=O)OCC the results were NALP1 yeast inh inactive, NLRP3 yeast inh inactive, tim23-1 inh 54.8, TIM10 inh inactive, tim10-1 inh 41.1, tim10-1 conf 53.4 and tim23-1 conf 71.8.
`C(=N\N(Cc1ccccc1)c1ccccc1)/c1cccnc1` gave NALP1 yeast inh inactive, NLRP3 yeast inh inactive, tim23-1 inh inactive, TIM10 inh inactive and tim10-1 inh inactive.
`O=C(c1ccccc1)c1c[nH]c2ccccc12` gave NALP1 yeast inh inactive.
For Cc1cccc(/C(N)=N/OC(=O)C23CC4CC(CC(C4)C2)C3)c1 the results were NALP1 yeast inh 59.4, NLRP3 yeast inh inactive, tim23-1 inh 67.8, TIM10 inh 79.8, tim10-1 inh 55.5, tim10-1 conf 57.1, TIM10 conf inactive and tim23-1 conf 65.8.
For COc1cc(CN2CCN(Cc3ccc(C(F)(F)F)cc3)CC2)cc(OC)c1OC the results were NALP1 yeast inh inactive, NLRP3 yeast inh inactive, tim23-1 inh inactive, TIM10 inh inactive and tim10-1 inh inactive.
Cc1ccc(S(=O)(=O)c2ccc([N+](=O)[O-])cn2)cc1 was read as NALP1 yeast inh 35, NLRP3 yeast inh inactive, tim23-1 inh 75, TIM10 inh 73, tim10-1 inh 73, tim10-1 conf 68, TIM10 conf 70 and tim23-1 conf 75.
Screening O=S(=O)(Cc1ccccc1)NCc1cccnc1 returned NLRP3 yeast inh inactive, tim23-1 inh inactive, TIM10 inh inactive and tim10-1 inh inactive.
`CN(C)CCN(C(=O)C1CCN(S(=O)(=O)c2cccs2)CC1)c1nc2c(F)cccc2s1` gave NLRP3 yeast inh inactive, tim23-1 inh inactive, TIM10 inh inactive and tim10-1 inh inactive.
For CC(=O)Nc1ccc(S(=O)(=O)NCC(=O)OCC(=O)N2CCCc3ccccc32)cc1 the results were NALP1 yeast inh inactive, NLRP3 yeast inh inactive, tim23-1 inh inactive, TIM10 inh inactive and tim10-1 inh inactive.
`CCOC(=O)CC(=O)CSc1nc2c(cc1C#N)CCC2` gave NALP1 yeast inh inactive, NLRP3 yeast inh inactive, tim23-1 inh inactive, TIM10 inh inactive and tim10-1 inh inactive.
Screening COc1ccc2cc3cc(C(=O)NCCN4CCc5ccccc5C4)oc3nc2c1 returned NALP1 yeast inh inactive, NLRP3 yeast inh inactive, tim23-1 inh 63, TIM10 inh 86, tim10-1 inh 75, tim10-1 conf 68, TIM10 conf inactive and tim23-1 conf inactive.
Cc1ccsc1C(=O)N1CCCC(C(=O)c2cc(F)ccc2F)C1 (stereo not drawn) was read as NALP1 yeast inh inactive, NLRP3 yeast inh inactive, tim23-1 inh inactive, TIM10 inh inactive and tim10-1 inh inactive.
`Cc1ccc2nc(SCC(=O)Nc3ccc(F)cc3F)nc(=O)n2c1` gave NLRP3 yeast inh inactive, tim23-1 inh inactive, TIM10 inh inactive and tim10-1 inh inactive.
COc1ccc2c(c1)CC/C(=C/c1ccccn1)C2=O was read as NALP1 yeast inh inactive, NLRP3 yeast inh inactive, tim23-1 inh 58, TIM10 inh 56, tim10-1 inh 55, tim10-1 conf 54, TIM10 conf 60 and tim23-1 conf 52.
Screening COC(=O)c1ccccc1-c1ccc(C(c2c(C)[nH][nH]c2=O)c2c(C)[nH][nH]c2=O)o1 returned NALP1 yeast inh inactive, NLRP3 yeast inh inactive, tim23-1 inh 54, TIM10 inh 46, tim10-1 inh 56, tim10-1 conf 36, TIM10 conf 36 and tim23-1 conf 48.
`COc1ccc(N2C(=O)C(Cl)=C(Oc3cccc(OC)c3)C2=O)cc1` gave NALP1 yeast inh inactive, NLRP3 yeast inh inactive, tim23-1 inh 53, TIM10 inh 75, tim10-1 inh 72, tim10-1 conf 57, TIM10 conf 82 and tim23-1 conf inactive.
